Data taken from publication PMC7862700, “An all-to-all approach to the identification of sequence-specific readers for epigenetic DNA modifications on cytosine”.

Legend:
Assay in all cases: DAPPL (digital affinity profiling via proximity ligation, sequencing); 10 mM Tris-HCl pH 7.5, 50 mM NaCl, 1 mM DTT, 4% glycerol, room temperature, 30 min; GST-TFs on glutathione beads, 16-mer random dsDNA library, 0.1% formaldehyde crosslink after washing; high values mean tight binding
Details in all cases: protein: recombinant; tags: N-terminal GST; dsDNA, one strand shown
FLI1 = target: T1, FLI1 (Homo sapiens, UniProt Q01543 1-452)
T1 sequence: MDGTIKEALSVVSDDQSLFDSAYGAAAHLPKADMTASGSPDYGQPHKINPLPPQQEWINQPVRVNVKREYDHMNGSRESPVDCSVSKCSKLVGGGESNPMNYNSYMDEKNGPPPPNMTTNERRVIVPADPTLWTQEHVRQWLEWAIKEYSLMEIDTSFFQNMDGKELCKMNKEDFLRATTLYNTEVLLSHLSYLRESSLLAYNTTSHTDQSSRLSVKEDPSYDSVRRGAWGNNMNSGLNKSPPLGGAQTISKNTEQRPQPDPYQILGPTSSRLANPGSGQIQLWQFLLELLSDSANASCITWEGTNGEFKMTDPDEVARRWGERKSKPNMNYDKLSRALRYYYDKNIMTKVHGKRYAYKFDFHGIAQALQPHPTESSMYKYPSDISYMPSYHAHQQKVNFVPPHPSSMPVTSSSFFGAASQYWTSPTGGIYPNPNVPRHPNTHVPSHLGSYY
How it was run: (§1)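 Yeast served to express human transcription factors as GST fusions, which were then captured on glutathione beads and labelled with DNA barcodes. Pooled with a tag-only sample, they were incubated with 200 nmole of a 16-mer random double-stranded DNA library for 30 min at room temperature in Tris/NaCl/DTT/glycerol buffer, washed, crosslinked with 0.1% formaldehyde, ligated by proximity, amplified by PCR and sequenced. Dividing each hexamer's read frequency for a factor by its frequency for the tag-only sample gives the binding signal.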

ELK1 = target: T2, ELK1 (Homo sapiens, UniProt P19419 1-428)
T2 sequence: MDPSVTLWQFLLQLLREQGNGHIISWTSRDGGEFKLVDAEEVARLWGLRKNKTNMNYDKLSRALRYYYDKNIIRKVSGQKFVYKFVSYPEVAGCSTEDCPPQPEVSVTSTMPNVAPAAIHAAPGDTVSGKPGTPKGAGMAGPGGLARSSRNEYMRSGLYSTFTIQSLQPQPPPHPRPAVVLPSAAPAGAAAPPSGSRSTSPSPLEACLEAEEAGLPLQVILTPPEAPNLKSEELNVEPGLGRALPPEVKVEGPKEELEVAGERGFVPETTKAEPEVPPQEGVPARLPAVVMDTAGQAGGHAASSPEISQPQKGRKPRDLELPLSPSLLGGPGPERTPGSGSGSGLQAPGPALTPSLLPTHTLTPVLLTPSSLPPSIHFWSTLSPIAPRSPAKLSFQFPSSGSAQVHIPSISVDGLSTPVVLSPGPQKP
How it was run: as §1

GABPA = target: T3, GABPA (Homo sapiens, UniProt Q06546 1-454)
T3 sequence: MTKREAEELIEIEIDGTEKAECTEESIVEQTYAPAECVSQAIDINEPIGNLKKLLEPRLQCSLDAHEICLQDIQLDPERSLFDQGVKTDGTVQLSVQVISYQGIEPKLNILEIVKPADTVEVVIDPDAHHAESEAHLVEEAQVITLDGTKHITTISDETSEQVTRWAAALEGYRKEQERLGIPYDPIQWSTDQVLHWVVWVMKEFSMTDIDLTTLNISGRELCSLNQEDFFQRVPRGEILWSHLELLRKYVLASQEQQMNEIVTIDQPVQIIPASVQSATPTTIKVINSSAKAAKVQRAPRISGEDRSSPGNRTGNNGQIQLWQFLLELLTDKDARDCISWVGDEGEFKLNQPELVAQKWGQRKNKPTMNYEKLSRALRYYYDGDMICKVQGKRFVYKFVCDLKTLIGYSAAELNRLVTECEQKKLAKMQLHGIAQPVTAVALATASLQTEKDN
How it was run: as §1

ERG = target: T4, ERG (Homo sapiens, UniProt P11308 1-479)
T4 sequence: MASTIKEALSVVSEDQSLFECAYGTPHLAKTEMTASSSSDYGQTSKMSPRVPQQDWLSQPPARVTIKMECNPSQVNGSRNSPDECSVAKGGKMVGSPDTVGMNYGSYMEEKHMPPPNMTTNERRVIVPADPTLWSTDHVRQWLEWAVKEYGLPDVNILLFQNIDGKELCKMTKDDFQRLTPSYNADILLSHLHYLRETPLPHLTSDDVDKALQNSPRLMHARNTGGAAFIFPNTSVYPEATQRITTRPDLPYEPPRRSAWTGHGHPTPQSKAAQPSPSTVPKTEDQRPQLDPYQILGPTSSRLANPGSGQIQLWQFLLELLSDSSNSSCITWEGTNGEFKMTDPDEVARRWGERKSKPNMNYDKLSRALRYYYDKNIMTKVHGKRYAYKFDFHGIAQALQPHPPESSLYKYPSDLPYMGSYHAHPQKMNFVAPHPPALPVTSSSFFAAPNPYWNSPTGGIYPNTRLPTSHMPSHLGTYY
How it was run: as §1

ELF1 = ELF1 (Homo sapiens, UniProt P32519 1-619)
Sequence of ELF1 (P32519 whole entry): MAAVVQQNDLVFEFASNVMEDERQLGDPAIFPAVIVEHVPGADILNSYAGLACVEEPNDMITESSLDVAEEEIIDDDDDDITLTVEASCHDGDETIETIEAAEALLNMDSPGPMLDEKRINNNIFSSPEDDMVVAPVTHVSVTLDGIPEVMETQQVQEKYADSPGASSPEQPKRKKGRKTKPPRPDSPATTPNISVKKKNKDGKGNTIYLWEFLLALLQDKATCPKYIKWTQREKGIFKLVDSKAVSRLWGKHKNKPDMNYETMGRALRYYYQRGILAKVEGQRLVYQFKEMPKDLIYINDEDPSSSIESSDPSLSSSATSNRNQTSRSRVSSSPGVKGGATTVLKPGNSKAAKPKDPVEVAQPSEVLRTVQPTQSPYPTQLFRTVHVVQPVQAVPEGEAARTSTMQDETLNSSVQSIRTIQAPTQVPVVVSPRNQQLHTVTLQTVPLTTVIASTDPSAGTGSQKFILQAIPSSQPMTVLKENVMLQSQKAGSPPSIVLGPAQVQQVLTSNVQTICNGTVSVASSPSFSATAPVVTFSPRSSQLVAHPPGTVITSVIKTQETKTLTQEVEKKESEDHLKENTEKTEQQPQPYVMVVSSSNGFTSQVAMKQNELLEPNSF
How it was run: as §1

SPIB = SPIB (Homo sapiens, UniProt Q01892 1-262)
Sequence of SPIB (Q01892 whole entry): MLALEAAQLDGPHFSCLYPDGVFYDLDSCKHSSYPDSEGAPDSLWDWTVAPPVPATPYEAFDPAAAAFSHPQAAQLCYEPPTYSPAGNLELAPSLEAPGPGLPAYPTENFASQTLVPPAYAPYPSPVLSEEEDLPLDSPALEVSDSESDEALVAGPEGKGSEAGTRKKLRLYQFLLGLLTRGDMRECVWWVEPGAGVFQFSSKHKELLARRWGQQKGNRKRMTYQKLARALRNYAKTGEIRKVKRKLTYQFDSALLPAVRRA
How it was run: as §1

ELK3 = target: T5, ELK3 (Homo sapiens, UniProt P41970 1-407)
T5 sequence: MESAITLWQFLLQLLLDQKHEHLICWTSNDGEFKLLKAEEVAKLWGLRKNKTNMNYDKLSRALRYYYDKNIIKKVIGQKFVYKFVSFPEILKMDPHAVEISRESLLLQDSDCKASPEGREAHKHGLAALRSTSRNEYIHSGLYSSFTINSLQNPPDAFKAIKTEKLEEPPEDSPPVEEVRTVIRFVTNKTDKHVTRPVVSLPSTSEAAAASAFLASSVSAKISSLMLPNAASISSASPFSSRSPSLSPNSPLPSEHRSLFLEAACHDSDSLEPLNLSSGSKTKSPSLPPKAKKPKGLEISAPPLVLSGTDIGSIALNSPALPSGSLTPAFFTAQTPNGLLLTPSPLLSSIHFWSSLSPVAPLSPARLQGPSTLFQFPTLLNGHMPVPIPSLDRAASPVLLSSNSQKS
How it was run: as §1

EHF = target: T6, EHF (Homo sapiens, UniProt Q9NZC4 1-300)
T6 sequence: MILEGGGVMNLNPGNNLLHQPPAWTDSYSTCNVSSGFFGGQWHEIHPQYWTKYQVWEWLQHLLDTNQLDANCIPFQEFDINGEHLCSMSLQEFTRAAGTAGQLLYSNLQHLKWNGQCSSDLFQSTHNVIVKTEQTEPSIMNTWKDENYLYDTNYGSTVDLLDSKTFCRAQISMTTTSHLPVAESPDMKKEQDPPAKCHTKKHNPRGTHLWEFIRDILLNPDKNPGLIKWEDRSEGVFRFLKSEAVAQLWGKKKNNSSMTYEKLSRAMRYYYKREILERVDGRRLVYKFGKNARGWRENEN
How it was run: as §1

SPI1 = SPI1 (Homo sapiens, UniProt P17947 1-270)
How it was run: as §1

Sequence	binding signal (FLI1)	binding signal (ELK1)	binding signal (GABPA)	binding signal (ERG)	binding signal (ELF1)	binding signal (SPIB)	binding signal (ELK3)	binding signal (EHF)	binding signal (SPI1)
AATCGA	1 fold enrichment (6-mer frequency, TF over GST control)	1.06 fold enrichment (6-mer frequency, TF over GST control)	1.07 fold enrichment (6-mer frequency, TF over GST control)	1.02 fold enrichment (6-mer frequency, TF over GST control)	1.03 fold enrichment (6-mer frequency, TF over GST control)	1.07 fold enrichment (6-mer frequency, TF over GST control)	1.12 fold enrichment (6-mer frequency, TF over GST control)	–	–
TAGCGG	1.14 fold enrichment (6-mer frequency, TF over GST control)	1.1 fold enrichment (6-mer frequency, TF over GST control)	1.06 fold enrichment (6-mer frequency, TF over GST control)	1.16 fold enrichment (6-mer frequency, TF over GST control)	–	1.17 fold enrichment (6-mer frequency, TF over GST control)	1.08 fold enrichment (6-mer frequency, TF over GST control)	1.24 fold enrichment (6-mer frequency, TF over GST control)	1.23 fold enrichment (6-mer frequency, TF over GST control)
TGGTTA	1.17 fold enrichment (6-mer frequency, TF over GST control)	1.08 fold enrichment (6-mer frequency, TF over GST control)	1.09 fold enrichment (6-mer frequency, TF over GST control)	1.13 fold enrichment (6-mer frequency, TF over GST control)	1.1 fold enrichment (6-mer frequency, TF over GST control)	1.12 fold enrichment (6-mer frequency, TF over GST control)	1.13 fold enrichment (6-mer frequency, TF over GST control)	–	1.15 fold enrichment (6-mer frequency, TF over GST control)
TTTAGG	1.05 fold enrichment (6-mer frequency, TF over GST control)	1.12 fold enrichment (6-mer frequency, TF over GST control)	1.11 fold enrichment (6-mer frequency, TF over GST control)	1.08 fold enrichment (6-mer frequency, TF over GST control)	–	1.15 fold enrichment (6-mer frequency, TF over GST control)	1.07 fold enrichment (6-mer frequency, TF over GST control)	1.06 fold enrichment (6-mer frequency, TF over GST control)	1.08 fold enrichment (6-mer frequency, TF over GST control)
GCTGGC	1.01 fold enrichment (6-mer frequency, TF over GST control)	1.21 fold enrichment (6-mer frequency, TF over GST control)	1.02 fold enrichment (6-mer frequency, TF over GST control)	1.01 fold enrichment (6-mer frequency, TF over GST control)	1.11 fold enrichment (6-mer frequency, TF over GST control)	–	1.03 fold enrichment (6-mer frequency, TF over GST control)	–	1 fold enrichment (6-mer frequency, TF over GST control)
TGCCTA	1.02 fold enrichment (6-mer frequency, TF over GST control)	1.12 fold enrichment (6-mer frequency, TF over GST control)	1.01 fold enrichment (6-mer frequency, TF over GST control)	–	1.11 fold enrichment (6-mer frequency, TF over GST control)	1.07 fold enrichment (6-mer frequency, TF over GST control)	–	1.09 fold enrichment (6-mer frequency, TF over GST control)	1.04 fold enrichment (6-mer frequency, TF over GST control)
